Drawing on PubChem BioAssay (NCI), this text covers growth for 8 compounds.

What all share (experiment): NCI-60 one-dose screen, 48 h (100 = growth as untreated, 0 = no growth, -100 = all killed)
What all share (conditions): 10 µM unless noted

For experiment [1], the system named is NCI-H23 lung.
Experiment [2] relates to NCI-H226 lung.
Experiment [3] relates to NCI-H322M lung.
In experiment [4] the test system is HOP-62 NSCLC.
Experiment [5] has as its system NCI-H460 lung.
Experiment [6] deals with HOP-92 NSCLC.
Experiment [7] deals with NCI-H522 lung.
The subject of experiment [8] is A549/ATCC NSCLC.
Experiment [9] relates to 786-0 renal.
The test system of experiment [10] is COLO 205 colon.
The subject of experiment [11] is DU-145 prostate.
Experiment [12] relates to K-562 leukemia.
Experiment [13] relates to MALME-3M melanoma.
For experiment [14], the system named is MDA-MB-231 breast.
Experiment [15] concerns RXF 393 renal.
The test system of experiment [16] is SF-268 CNS.
Experiment [17] relates to SF-295 CNS.
Experiment [18] relates to SF-539 CNS.
Experiment [19] relates to UACC-257 melanoma.
Experiment [20] has as its system M14 melanoma.

This is part of a sample that, as a whole, favours compounds with a hit. Of some 83,000 tested, about 20% had one in any assay.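 Values shown are percent growth following 48 h exposure of cells in 96-well plates to a single concentration of compound; below 10 was considered active.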 A number with no mark means an inactive call. Calls of active or inactive are those of the source.

Regarding `COc1ccc(C(=O)c2cc(OC)c(OC)c(OC)c2)cc1OC(=O)C(Cl)(Cl)Cl`, the growth was 26.9% in [1]; 95.4% in experiment [2]; 38.4% in [3]; 17.3% in experiment [4]; 5.08% (active) in [5]; 50.3% in experiment [6]. In addition, the growth in experiment [7] was -13.3% (active); in experiment [8], 19%; in experiment [9] it was 20.9%; in [10] it was 13%; in [11], 7.06% (active); in [12], 7.85% (active). For the same compound, the growth in [13] is 74.8%; in experiment [14], 28.7%; in experiment [15] it was 29.9%; in experiment [16] it was 34.7%; in experiment [17], 8.77% (active); in experiment [18], -7.13% (active). For the same compound, the growth in experiment [19] is 56%; in experiment [20], -4.45% (active).

As to `Cc1c(Br)cccc1NC(=O)c1sc2nc3c(cc2c1N)CN(Cc1ccccc1)CC3`, the growth was 40.7% in [1]; 23.7% in experiment [2]; 41.2% in experiment [3]; -2.37% (active) in experiment [4]; 6.71% (active) in experiment [5]; 30.2% in [6]. The growth in [7] was -0.487% (active); in experiment [8] it was 21.4%; in experiment [9] it was 35.1%; in experiment [10], -4.67% (active); in experiment [11], 17.8%; in experiment [12], 7.49% (active). Also, the growth in experiment [13] was 32.8%; in experiment [14], 22.7%; in [15], 6.25% (active); in [16] it was 31.7%; in [17] it was 18.8%; in experiment [18] it was -4.32% (active). Further, the growth in [19] was 67.7%; in [20], 0.627% (active).

For `CSc1nc(-c2ccco2)c2c(N)[nH]nc2n1`, the growth in [1] was 97.7%; in experiment [2], 102%; in experiment [3], 97.8%; in experiment [4] it was 84.6%; in experiment [5] it was 97.6%; in [6], 109%. For the same compound, the growth in [7] was 79.4%; in experiment [8] it was 100%; in experiment [9] it was 93.4%; in experiment [10], 123%; in experiment [11], 102%; in experiment [12] it was 85.6%. Besides, the growth in experiment [13] is 119%; in experiment [14], 99.1%; in experiment [15], 118%; in experiment [16] it was 104%; in experiment [17], 102%; in [18], 97.5%. For the same compound, the results for the growth in experiment [19] and in [20] were 129% and 120%, respectively.

In the case of `O=C1NN(c2ccccc2)C(c2ccc3c(c2)OCO3)N2CCC[C@@H]12` (stereo not given in full), the growth is 88.2% in experiment [1]; 105% in experiment [2]; 88.3% in experiment [3]; 91.4% in [4]; 106% in experiment [5]; 107% in [6]. For the same compound, the growth is 70.1% in experiment [7]; 97.9% in [8]; 98.2% in experiment [9]; 104% in [10]; 101% in [11]; 93.8% in experiment [12]. In addition, the growth in experiment [13] was 94.9%; in experiment [14], 105%; in experiment [15] it was 117%; in [16], 94%; in experiment [17], 103%; in experiment [18] it was 111%. Further, the growth is 99.2% in experiment [19] and 96.6% in [20].

Turning to `COC(=O)c1nc(-c2ccccc2)oc1S(=O)(=O)n1nc(-c2ccccc2)cc1N`, the growth in experiment [1] was 90.4%; in [2] it was 105%; in [3], 90.7%; in experiment [4] it was 101%; in experiment [5] it was 100%; in experiment [6] it was 72.1%. For the same compound, the growth in experiment [7] was 44.3%; in [8], 102%; in [9] it was 87.3%; in [10], -8.05% (active); in experiment [11], 96.2%; in experiment [12], 4.99% (active). In addition, the growth in experiment [13] is 2.22% (active); in [14], 103%; in experiment [15] it was 103%; in [16] it was 87.5%; in experiment [17], 97.5%; in experiment [18], 80.7%. Also, the growth in experiment [19] is 52%; in experiment [20], 76%.

For `COc1ccc(/C=C/C(=O)/C=C(/C=C/c2ccc(OC)c(OC)c2)OB(F)F)cc1OC`, the growth in experiment [1] was 52.3%; in [2], 57.1%; in [3], 103%; in [4] it was 83.5%; in experiment [5], 21.8%; in experiment [6], 56.8%. Besides, the growth in experiment [7] was -32.4% (active); in experiment [8] it was 60.8%; in experiment [9], 12.5%; in [10], -23.2% (active); in experiment [11] it was 35.1%; in [12], 17.4%. Moreover, the growth in experiment [13] was 25.4%; in [14], 21%; in [15] it was -10.8% (active); in [16] it was 34.9%; in experiment [17] it was 69.4%; in experiment [18], 28.8%. Further, the growth in [19] is 59.1%; in experiment [20], 11.1%.

In the case of `CCCCOc1nc2ccc(C)cc2cc1/C=C/C(=O)/C=C/c1ccc2c(c1)OCO2`, the growth in [1] was 82.4%; in experiment [2], 96.3%; in experiment [3] it was 88%; in [4] it was 112%; in [5], 103%; in experiment [6] it was 80.6%. Moreover, the growth in experiment [7] is 60.6%; in [8], 78.3%; in experiment [9], 97.9%; in [10], 123%; in [11], 82.8%; in experiment [12], 69.1%. The growth is 106% in [13]; 92.8% in [14]; 108% in experiment [15]; 75.4% in experiment [16]; 105% in experiment [17]; 109% in experiment [18]. Also, the growth was 73.3% in [19] and 52.4% in experiment [20].

For `Nc1c(C(=O)Nc2cccc3ccccc23)sc2nc3c(cc12)COCC3`, the growth is 63.1% in [1]; 98% in [2]; 82.4% in experiment [3]; 39.9% in [4]; 31.1% in experiment [5]; 61.1% in experiment [6]. Further, the growth in experiment [7] was 26.4%; in [8] it was 50.9%; in experiment [9], 38.6%; in experiment [10], 58.7%; in experiment [11] it was 58.7%; in experiment [12] it was 17.5%. The growth in [13] was 60.8%; in experiment [14], 53.3%; in [15], 41.4%; in experiment [16], 56.5%; in experiment [17] it was 28.9%; in experiment [18], 30%. The results for the growth in experiment [19] and in [20] were 54.5% and 35.7%, respectively.
